# Shown are actives, neighbours in structure and some others; about 4.6% of the full set was active somewhere.
# TRHR ag – qHTS for Small Molecule Agonists and Allosteric Enhancers of Human TRH Receptor: Primary Screen for Agonists; 0.18% of 360,000 active; AID 493084, 2011; TRHR cells, calcium flux fluo-8, FDSS agonist mode; activation, % at 2 µM; further: 0% is about no effect
#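 TRHR-expressing cells, plated overnight in medium with 10% serum, were loaded with fluo-8 calcium dye at room temperature. After a 10 s baseline, library compound was pin-added and calcium release was recorded kinetically (ex 480/em 530) as agonist response.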
# D1 PAM – Potentiators of Human D1 Dopamine Receptor: qHTS | D(1A) dopamine receptor (Homo sapiens), P21728 | HEK293 TREx D1 cells, calcium flux, dopamine EC20 potentiation | potentiation, % at 10 µM | 0.036% of 360,000 active | AID 504651, 2011; in the data active means potentiation above about 30%; further: 0% is about no effect
# Target sequence (P21728 whole entry, looked up): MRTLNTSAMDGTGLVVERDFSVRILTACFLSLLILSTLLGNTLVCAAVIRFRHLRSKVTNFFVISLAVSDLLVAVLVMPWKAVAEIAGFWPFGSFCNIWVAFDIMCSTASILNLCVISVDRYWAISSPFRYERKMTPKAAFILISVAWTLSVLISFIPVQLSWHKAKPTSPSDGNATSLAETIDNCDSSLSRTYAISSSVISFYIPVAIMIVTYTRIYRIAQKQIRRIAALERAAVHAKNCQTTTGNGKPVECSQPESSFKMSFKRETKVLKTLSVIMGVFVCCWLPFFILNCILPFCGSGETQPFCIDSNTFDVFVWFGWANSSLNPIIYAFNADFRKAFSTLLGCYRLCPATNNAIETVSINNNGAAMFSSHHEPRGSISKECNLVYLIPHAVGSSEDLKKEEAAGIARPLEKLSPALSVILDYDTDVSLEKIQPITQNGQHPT
# D1 ag – Allosteric Agonists of the Human D1 Dopamine Receptor: qHTS; D(1A) dopamine receptor (Homo sapiens), P21728; HEK293 T-REx D1 cells, calcium flux, agonist mode; activation, % at 2 µM; 1% of 360,000 active; AID 504660, 2011; further: 0% is about no effect
#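 Agonism was scored from calcium flux recorded over 180 s (1 read/s) after pintool compound addition, following a 10-cycle baseline. Cells were inducible force-coupled HEK293 TREx D1, plated overnight at 30 C and loaded with no-wash calcium dye.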
# D1 antagonist – Antagonist of Human D 1 Dopamine Receptor: qHTS | HEK293 TREx D1 cells, calcium flux, dopamine EC80; active compounds read low | activity change, negative = inhibition, % at 10 µM | 3.2% of 360,000 active; in the data active means activity change below about -30%; further: on the % scale 0 is the no-effect control and ±100 the full control effect
#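 Inducible Hek293 Trex D1 cells (tetracycline, overnight, 30 C). Calcium dye 30–90 min RT. Antagonist mode: EC80 dopamine added after 180 s compound read.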
# TRHR PAM – qHTS for Small Molecule Agonists and Allosteric Enhancers of Human TRH Receptor: Primary Screen for Enhancers; Thyrotropin-releasing hormone receptor (Homo sapiens), P34981; TRHR cells, fluo-8 calcium fluorescence, EC20 TRH enhancement; enhancement, % at 2 µM; 0.66% of 360,000 active; in the data active means enhancement above about 30%; further: 0% is about no effect
#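 TRHR-expressing cells loaded with fluo-8 calcium dye were read kinetically (ex 480/em 530) during compound addition, then stimulated with an EC20 of TRH (10 nM final). Enhancement of the Gq-mediated intracellular calcium response was scored.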
# An asterisk follows results filed as active; . = no result shown. Unless noted, no stated cut-off is given here; in the data, active means activation above about 30%; inactive means the rest.
SMILES,TRHR ag,D1 PAM,D1 ag,D1 antagonist,TRHR PAM
CN(Cc1ccccc1)S(=O)(=O)c1ccc2[nH]c(=O)oc2c1,1,4,7,-38*,-2
COc1ccc(CCNC(=O)CN2C(=O)COc3ccccc32)cc1OC,0,0,2,18,-1
O=C1C2C(c3ccccc3)=NN(c3ccccc3)C2C(=O)N1c1ccccc1 (configuration not stated),0,0,0,1,-2
CC1(C)Cc2c(sc(NC(=O)c3ccc(C(=O)c4ccccc4)cc3)c2C(N)=O)C(C)(C)N1,3,-9,112*,3,9
CN(C)CCNC(=O)C1CCN(Cc2cc3ccccc3n2Cc2ccccc2)CC1,2,-4,39*,-19,-5
Cc1nc(CC(=O)Nc2nc(C(C)(C)C)cs2)cs1,-1,-7,12,-38*,15
COc1ccc(OC)c(NC(=O)c2ccc(-c3nc(CSc4ccccc4)c(C)o3)cc2)c1,1,1,4,-32*,-3
Cc1ccc(Oc2ccc(NC(=O)C3=CC=CN4CCS(=O)(=O)N=C34)cc2)cc1,0,-9,32*,2,-9
Cc1ccc(NC(=O)N2CC3CCCN3c3ccccc32)c(C)c1 (configuration not stated),-1,-4,4,-9,3
Cc1ccc(CN2CCC(CNC(=O)c3cc4ccc5cccnc5c4[nH]3)CC2)cc1,3,-4,40*,8,-5
COCc1cc(C)nc2sc3c(c12)NC(c1ccc(O)cc1)N(c1ccc(OC)cc1)C3=O (configuration not stated),-1,10,2,-1,5
CC(C)CC(=O)Nc1nnc(SCC(=O)NC2CCCCC2)s1,0,-3,1,-30,3
COc1ccc(CNC(=O)CCc2c(C)nn(-c3ccc(N4CCCCC4)nn3)c2C)c(OC)c1,0,-4,0,0,10
COc1ccc(C(=O)Nc2nnc(CC(=O)N/N=C/c3ccc(O)cc3O)s2)cc1,52*,-2,46*,15,3
COc1ccc(NC(=O)c2cccc(N3CCCS3(=O)=O)c2)cc1,0,0,1,-5,4
CCCc1cc(Nc2ccccc2C)n2ncnc2n1,0,-9,1,-6,35*
CCc1cc(C(=O)OC)c(NC(=O)CN2CCN(C(=O)c3ccco3)CC2)s1,-2,3,116*,-47*,-6
CCCNC(=O)CN1C(=O)c2c(c3ccccc3n2C)C1c1ccc(OC)cc1 (configuration not stated),0,1,-2,3,-12
COc1cc(-c2nnc(COC(=O)c3ccc(C)o3)o2)cc(OC)c1OC,0,-2,1,-7,3
c1ccc(-c2cnn3c(-c4ccccc4)c(-c4ccccc4)nc3n2)cc1,173*,-13,475*,-48*,23
O=C(Nc1cccc(S(=O)(=O)NC2=NCCCCC2)c1)c1cc(-c2ccccc2Cl)nc2ccccc12,0,-10,5,-36*,4
O=C(Nc1ccccn1)NC1CCCCC1,0,3,0,-1,-1
O=C(O)c1ccc(CSc2nnc(SCc3ccccc3)s2)cc1,0,-5,2,-47*,3
CCOCc1c(C(=O)OCC(=O)Nc2ccccc2C(N)=O)oc2ccccc12,0,-9,2,-13,0
CCOc1ccc(S(=O)(=O)c2c(C(=O)c3ccc(CC)cc3)cnc3ccc(C)cc23)cc1,0,-1,2,8,-16
SMILES,TRHR ag,D1 PAM,D1 ag,D1 antagonist,TRHR PAM
O=C(c1ccc(NS(=O)(=O)c2ccccc2)cc1)N1CCCC1,0,-1,2,-20,1
Cn1c(=O)n(CCc2ccccc2)c(=O)c2c1nc1n2CCN1c1ccc(Cl)cc1,0,2,1,1,-2
Cc1cccc(Nc2ncnc3onc(-c4cccc(Cl)c4)c23)c1C,0,0,2,1,9
O=C(NCCN1CCOCC1)c1cc(-c2ccc(Cl)cc2Cl)on1,0,6,1,-34*,-6
O=C(CCCn1c(=O)[nH]c2ccccc2c1=O)N1CCN(c2ccccc2)CC1,0,-6,-1,-37*,5
Cc1ccc(NC(=O)CN(C)C(=O)c2cccc(-n3cccc3)c2)cc1,0,-8,0,-40*,0
Cc1nn(Cc2ccccc2Cl)c(C)c1NC(=O)/C=C/c1cnn(C)c1,0,-3,2,-8,7
COc1ccc(C(CNC(=O)c2ccc(C)c(S(=O)(=O)Nc3ccccc3OC)c2)N2CCCC2)cc1 (configuration not stated),0,-1,14,-38*,-5
COc1ccc(S(=O)(=O)c2nnn(-c3cccc(OC)c3)c2N)cc1,2,-2,30,1,-1
Fc1ccccc1-n1ncc2c1ncn1nc(Cc3ccccc3)nc21,-1,0,0,7,-2
COc1ccc(C(=O)NC2CCCc3c2cnn3-c2cccc(C)c2C)o1 (configuration not stated),-1,-4,3,-19,3
COc1cccc(CNC(=O)Cn2nc(N3CCN(c4ccccc4OC)CC3)ccc2=O)c1,-1,-3,3,-15,-6
O=C(CN1C(=O)c2cccnc2C1=O)c1ccccc1,0,-7,-1,-31*,7
COc1cc(CNCCNC(=O)c2nonc2N)ccc1OCc1ccc(Cl)cc1,2,-4,69*,-22,2
O=C(COC(=O)c1ccc([N+](=O)[O-])cc1)Nc1ccc(Cl)cn1,0,6,5,-37*,5
CCCNC(=O)c1ccc2c(c1)CCN2S(C)(=O)=O,1,-4,1,.,-2
CN(C(=O)c1ccc2c(c1)OCO2)C1CCS(=O)(=O)C1 (configuration not stated),0,0,0,-12,-9
O=c1[nH]c(SCc2ccc(Cl)cc2)nc2c1CCC2,0,2,1,4,-6
CC(C)NC(=O)c1cc(-c2ccc3c(c2)OCO3)on1,-1,-7,7,11,9
Cc1ccc(C)c(NC(=O)CSc2nncn2C)c1,0,-5,-3,-33*,-2
CCCN1C2CCCC1CC(NC(=O)c1cc(OC)cc(OC)c1)C2 (configuration not stated),1,-9,-3,-34*,0

# High-throughput results from PubChem.
